# Caspase-7 inhib – qHTS Assay for Allosteric/Competitive Inhibitors of Caspase-7; P55210; recombinant caspase-7, Ac-DEVD-AFC fluorescence rate; Potency, µM (doses to about 57.5 µM), inactives show at the highest dose activity change, negative = inhibition, most hits filed as inhibitors; actives 0.02% (n = 75,000); active means well fitted inhibition curve with a large enough effect in the main read-out, with a control signal flat, not every such curve was filed as active; inconclusive means small, poorly fitted or top-dose-only effect, or a change in a side signal; further: % of control where 0% means no effect
# Target sequence (P55210 24-198 limits assumed): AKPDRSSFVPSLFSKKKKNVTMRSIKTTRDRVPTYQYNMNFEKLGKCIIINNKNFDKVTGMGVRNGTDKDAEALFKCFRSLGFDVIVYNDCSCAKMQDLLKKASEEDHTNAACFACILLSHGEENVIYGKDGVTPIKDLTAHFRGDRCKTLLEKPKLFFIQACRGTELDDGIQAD
# Target sequence (P55210 207-303 limits assumed): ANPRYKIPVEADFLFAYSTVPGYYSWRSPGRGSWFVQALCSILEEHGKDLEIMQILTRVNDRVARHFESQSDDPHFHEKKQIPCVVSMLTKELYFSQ
# Casp1 inh – qHTS Assay for Allosteric/Competitive Inhibitors of Caspase-1 | P29466 | Caspase-1 enzyme, Ac-WEHD-AFC fluorogenic rate | Potency, µM (doses to about 57.5 µM), for the others: at the top dose activity change, negative = inhibition, usual class: inhibitors | actives 0.03% (n = 75,000);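 further: plate controls were vehicle for no effect and no substrate for full effect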
# Target sequence (P29466 120-297 limits assumed): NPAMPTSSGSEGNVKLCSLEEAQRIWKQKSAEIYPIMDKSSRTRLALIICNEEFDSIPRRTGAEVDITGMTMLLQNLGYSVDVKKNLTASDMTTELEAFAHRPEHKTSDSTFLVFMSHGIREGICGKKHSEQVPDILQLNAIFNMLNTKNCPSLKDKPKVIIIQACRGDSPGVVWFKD
# Target sequence (P29466 317-404 limits assumed): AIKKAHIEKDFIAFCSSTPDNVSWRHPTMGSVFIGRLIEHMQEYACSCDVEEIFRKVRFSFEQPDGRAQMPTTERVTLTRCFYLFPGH
# TSHR agonist – qHTS Assay for Agonists of the Thyroid Stimulating Hormone Receptor. Thyrotropin receptor (Homo sapiens), P16473. HEK293-CNG-TSHR cells (CNG channel as cAMP sensor), membrane potential dye, cAMP. Potency, µM (top dose mostly 57.1 µM), without a hit: top-dose activation, actives largely listed as activators. actives 0.48% (n = 73,000); active means well fitted activation curve with a large enough effect in the main read-out, with a control signal flat, not every such curve was filed as active; inconclusive means small, poorly fitted or top-dose-only effect, or a change in a side signal; inactive means no such curve, though single readings can be large or run the other way; % of control where 0% means no effect;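 further: the control signal comes from parental cells without the receptor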
#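 HEK 293 cells stably expressing TSHR and a modified CNG channel, with CNG-only parental cells as counterscreen, were preloaded 60 min at room temperature with membrane potential dye containing 100 uM RO 20-1724. Compound exposure was 30 min, and depolarization was read as fluorescence at 590 nm.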
# HEK293 cAMP cs – qHTS Assay for Agonists of the Thyroid Stimulating Hormone Receptor: Activators of Intracellular cAMP Concentrations in Parental HEK 293. parental HEK293 CNG cAMP sensor, membrane potential fluorescence. Potency, µM (top dose mostly 57.1 µM), without a hit: at the highest dose activation, most hits filed as activators. actives 2.5% (n = 73,000). AID 938, 2007; further: % of control where 0% means no effect; nearly all actives have a fitted effect of over 55% in size
#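 Parental HEK 293 cells stably expressing a cAMP-gated CNG channel were loaded with membrane potential dye containing 100 uM RO 20-1724 for 60 min. Compound added for 30 min; depolarization read as fluorescence intensity at 590 nm.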
# * = called active by the depositor; ? = inconclusive; . = not tested or not shown; [ ] = remark or other dose. Hits are enriched below; roughly 2.6% of the tested compounds scored in any of these assays. Unless noted, the call rests on the fitted dose curve; in most records, active means well fitted curve in the direction sought with a large enough effect; inconclusive means small, poorly fitted or top-dose-only effect, or another doubt; inactive means no such curve, though single readings can be large; an effect the other way counts as inactive or inconclusive. Potency means the concentration at half of the fitted maximal effect.
SMILES,Caspase-7 inhib,Casp1 inh,TSHR agonist,HEK293 cAMP cs
Cc1onc(-c2ccccc2)c1C(N)=O,3%,0%,0%,-9%
CN(C)CCSCCO,1%[11.5 µM],-1%[11.5 µM],4%[11.4 µM],0%[11.4 µM]
CC(C)(C)N1C(=O)[C@H]2[C@H]3[C@H](O)[C@H](O)C/C(=N/OCc4ccccc4)[C@H]3CC[C@@H]2C1=O,2%[11.5 µM],-3%[11.5 µM],-1%[11.4 µM],9%[11.4 µM]
c1ncc(-c2ccoc2)c(NC2CC2)n1,-18%,-7%,?,4µM*
Cn1c(C(=O)NCc2cccnc2)cc2sc(Cl)cc21,0%,-4%,?,25µM*
COc1ccccc1N1CCN(C(c2ccc(F)cc2)c2nnnn2C(C)C)CC1 (stereo not given),1%,-1%,?,?
N#Cc1c2c(c(N3CCN(c4ccccn4)CC3)n3c1nc1ccccc13)CCC2,-13%,-13%,0%,2%
COc1ccc(CNc2ncnc3ccc(-c4ccoc4)cc23)c(OC)c1,-8%,-6%,?,?
O=C(c1ccco1)N1c2ccccc2Sc2ccccc21,1%,-3%,?,20µM*
COc1ccc(-c2cc(CCCC(=O)NCCc3cc(OC)ccc3OC)no2)cc1,-2%,-2%,?,32µM*
Cn1cc(C(=O)c2ccc(Cl)cc2)cc1-c1nc2ccccc2n1C,-13%,-14%,?,32µM*
CN(C)C(=O)c1ccc(-c2nc(Nc3ccncc3)c3ccccc3n2)cc1,-2%,1%,3%,-11%
O=S(=O)(c1ccccc1)N1CCC2(CCCN(c3ccccc3)C2)CC1,-3%,-7%,?,25µM*
COC(=O)c1oc2ccc(Br)cc2c1-n1cccc1,-1%,-3%,?,32µM*
Nc1nonc1-c1nc2ccccc2n1Cc1ccccc1,-7%,-10%,?,25µM*
C=CC(C1=CC(=O)C(OC)=C(OC)C1=O)c1ccccc1 (stereo not given),-3%,-1%,.,.
CCCCN(c1ccccc1)c1ncnc2c1cnn2C,3%[11.5 µM],-1%[11.5 µM],2%[11.4 µM],5%[11.4 µM]
CN(Cc1ccccc1)c1oc(COc2ccccc2F)nc1C#N,-2%,0%,?,25µM*
O=S(=O)(c1ccccc1)N1CCC2(CCCN(c3cccc(-c4ccccc4)c3)C2)CC1,-1%,-2%,2%,14%
CCOC(=O)c1cc(-c2ccco2)nc2c1c(C)nn2-c1ccccc1,-13%,-9%,3.2µM*,17%
O=c1cnc2cnc(Oc3ccccc3)nc2n1Cc1cccs1,-2%,-6%,?,20µM*
COc1ccc(C(c2nnnn2C2CCCC2)N2CCC(C)CC2)c(OC)c1 (stereo not given),1%,0%,?,16µM*
CCn1c(=N)n(CC(O)COc2cccc(C)c2)c2ccccc21 (stereo not given),-2%,0%,?,?
COc1cccc(-n2nnc3c(=O)n(Cc4ccccc4F)cnc32)c1,-2%,-3%,?,25µM*
COc1ccc(-n2c(C)nc3c(cnn3-c3ccc(C)c(C)c3)c2=O)cc1,-4%,-2%,13%,-1%
SMILES,Caspase-7 inhib,Casp1 inh,TSHR agonist,HEK293 cAMP cs
COc1ccc(-n2c(/C=C(\C)O)nc(=O)c3c(C)cc(C)nc32)cc1,1%,0%,?,25µM*
O=C(CSc1nnnn1C1CCCC1)N1CCCc2ccccc21,-2%,1%,?,?
CCCCCCCC#Cc1ccccc1C(NC(=O)OC)C(C(=O)OC)C(=O)OC (stereo not given),-1%[11.5 µM],1%[11.5 µM],12%[11.4 µM],24%[11.4 µM]
Cc1ccc(-c2cc(C(F)F)n3ncc(C(=O)N4CCN(c5ccccn5)CC4)c3n2)cc1,?,?,?,32µM*
CS(=O)(=O)N1CCC[C@@]2(CCN(c3ccccn3)C2)C1,0%,-4%,3%,2%
CC(c1ccco1)N(C(=O)CSc1ccc(Br)cc1)c1ccccn1 (stereo not given),-2%,-4%,?,25µM*
COCCn1c(SCC(=O)c2[nH]c(C)c(C(C)=O)c2C)nc2ccccc21,-3%,2%,1%,29%
C/C=C/Cn1c(SCc2ccc(Cl)cc2)nc2c1c(=O)[nH]c(=O)n2C,1%,0%,?,25µM*
O=C(Nc1ccc2c(c1)OCO2)c1nn(-c2ccccc2)c(=O)c2ccccc12,-5%,-3%,?,25µM*
COc1ccc(OC)c(NC(=O)c2cc3ccccc3o2)c1,0%,-6%,?,32µM*
CCC(C)C1NC(=O)C(CCNCS(=O)(=O)O)NC(=O)C(NC(=O)C(CCNCS(=O)(=O)O)NC(=O)C(NC(=O)C(CCNCS(=O)(=O)O)NC(=O)CCCCC(C)C)C(C)O)CCNC(=O)C(C(C)O)NC(=O)C(CCNCS(=O)(=O)O)NC(=O)C(CCNCS(=O)(=O)O)NC(=O)C(C(C)CC)NC1=O (stereo not given),-5%,-10%,.,.
CSc1nc(C)c(C(=O)Nc2ccccc2)c(C)c1C#N,-3%,-2%,?,25µM*
Cc1cccc(N2CCN(c3cc(C)nc4nnnn34)CC2C)c1 (stereo not given),-1%,-2%,-1%,4%
CC1=C(C2=C(C)C(C(C)C)C3=C(C(=O)C(O)C3O)C2O)C(O)C2=C(C(O)C(O)C2=O)C1C(C)C (stereo not given),-14%,-8%,.,.
CCCCC[C@@H](O)[C@@H]1C(=O)O[C@@H](C)[C@@H](O)\C=C/C=C\C=C/C=C\C=C(\C)[C@H](O)C[C@H](O)C[C@H](O)C[C@H](O)C[C@H](O)C[C@H](O)C[C@@H]1O,.,.,.,-3%[11.4 µM]
CC(=O)N1CCC2(CCCN(C(c3ccccc3)c3ccccc3)C2)CC1,-4%,-3%,?,16µM*
Cc1cc(C)n(-c2nc3ccccc3c(=O)n2OCC(=O)N(C)C)n1,0%,3%,-2%,4%
COc1cccc(-c2nnc(SCC(=O)OC(C)C)n2N)c1,-1%,-2%,13µM*,11%
CO/N=C1/[C@H]2O[C@@H]2[C@@H](O)[C@H]2[C@H]1CCn1c(=O)n(-c3ccccc3)c(=O)n12,-3%[11.5 µM],1%[11.5 µM],-1%[11.4 µM],-8%[11.4 µM]
CCCn1c(NC(=O)C2CCN(S(=O)(=O)c3cccs3)CC2)nc2ccccc21,-3%,-1%,?,?
COc1ccccc1CNc1ncnc2c1nnn2Cc1ccccc1,-2%,-3%,?,13µM*
Cc1cccc(NC(=O)c2sc3nc(-c4ccc(F)cc4)cn3c2C)n1,-25%,.,?,20µM*
COc1ccc(CNc2ncncc2-c2ccoc2)c(OC)c1,-7%,-1%,?,10µM*
Cc1onc(-c2ccccc2Cl)c1-c1nc(-c2ccccn2)no1,-1%,-4%,?,32µM*
CCCCCc1c(C)nc(Nc2nc(C)c3cc(OC)ccc3n2)[nH]c1=O,0%,2%,?,10µM*
COc1ccc(-c2cc([C@H](O)[C@@H]3CCCCN3)c3ccccc3n2)cc1,-3%[11.5 µM],2%[11.5 µM],6%[11.4 µM],2%[11.4 µM]
